Data: PubChem BioAssay (NCATS)
Inconclusive results are not listed. Values without a mark were called inactive. Activity calls are given as the source filed them. Unless noted, the call rests on the fitted dose curve.

Test system: not listed separately
Assay: AP1 Signaling Pathway (AID 357; active means well fitted curve in either direction with a large enough effect, not every such curve was filed as active;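 further: ME-180 reporter cells stimulated with EGF at its EC50 level; on the % scale 0 is the no-effect control and ±100 the full control effect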)
Conditions: ME-180 (cervical carcinoma) AP-1-bla reporter, EGF-induced, beta-lactamase ratio, 5 h; at 7.69 µM (top of the series) unless noted
Summary of the method: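 Modulation of EGF-driven AP-1 transcription was assessed with a beta-lactamase reporter in ME-180 cells. Compound and EC50 EGF were co-incubated 5 hours at 37 °C before 2.5-hour CCF4 loading at room temperature and dual-emission reading.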

| Compound | activity change, negative = inhibition |
| --- | --- |
| COC(=O)N1CCC2(CCCN(C(=O)Nc3cccc(C#N)c3)C2)CC1 | -0.449% |
| O=C(c1csnn1)N1CCC2(CCN(Cc3cc(C(F)(F)F)cc(C(F)(F)F)c3)CC2)CC1 | 11.5% |
| O=S(=O)(c1ccccc1)N1CCC2(CC1)CN(c1ccncc1)C2 | 0.671% |
| COC(=O)N1CCC2(CCCN(c3ccccn3)C2)CC1 | -5.95% |
| CC(=O)N1CCC2(CCCN(Cc3ccc(C#N)cc3)C2)CC1 | 1.53% |
| COc1ccccc1CN1CCC2(CC1)CCN(C(=O)c1cccc(F)c1)CC2 | -13% |

Molecular target: Cytochrome P450 1A2 (Homo sapiens) (UniProt P05177)
Assay: p450-cyp1a2 (AID 410); further: potency means the concentration at half of the fitted maximal effect;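 on activity change, negative = inhibition: -100% = full effect of reference inhibitor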
Conditions: recombinant CYP1A2, luciferin-ME demethylation, luminescence; series mostly up to 57 µM; activity change, negative = inhibition: at the top concentration
Summary of the method: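 Inhibition was calculated relative to 57 uM furafylline (full inhibition). The reaction used human CYP1A2 at 20nM with Luciferin-ME at its Km, 100uM, driven by an NADPH-regenerating system for 60 min at room temperature.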

Sequence of Cytochrome P450 1A2 (Homo sapiens) (P05177 whole entry, looked up): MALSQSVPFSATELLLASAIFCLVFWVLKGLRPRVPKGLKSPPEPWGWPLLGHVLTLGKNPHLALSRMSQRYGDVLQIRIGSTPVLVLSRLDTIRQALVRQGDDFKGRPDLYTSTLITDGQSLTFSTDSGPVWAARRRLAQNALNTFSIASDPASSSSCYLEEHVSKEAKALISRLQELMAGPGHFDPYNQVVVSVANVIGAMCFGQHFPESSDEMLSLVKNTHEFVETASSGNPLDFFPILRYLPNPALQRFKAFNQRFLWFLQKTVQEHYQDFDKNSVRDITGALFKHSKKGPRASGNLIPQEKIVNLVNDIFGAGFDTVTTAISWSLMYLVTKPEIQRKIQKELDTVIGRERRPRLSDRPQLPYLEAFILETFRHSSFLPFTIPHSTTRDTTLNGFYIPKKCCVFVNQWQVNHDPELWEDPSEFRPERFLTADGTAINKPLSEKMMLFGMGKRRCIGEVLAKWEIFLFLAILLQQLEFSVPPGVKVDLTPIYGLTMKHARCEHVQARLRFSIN

| Compound | Potency | activity change, negative = inhibition |
| --- | --- | --- |
| Cc1cnc(CNc2ncncc2-c2ccccc2CN(C)C)cn1 | 12.6 µM (active) | – |
| COc1ccccc1CNc1ncncc1-c1ccccc1C | 7.94 µM (active) | – |
| CS(=O)(=O)N1CCC2(CC1)CN(c1ccccc1)C2 | 20 µM (active) | – |
| CCNc1ncc2ncc(=O)n(C[C@H]3CCCO3)c2n1 | 10 µM (active) | – |
| COc1ccccc1CN1CCC2(CC1)CCN(C(=O)c1ccco1)CC2 | – | -0.4% |
| CN(C)C(=O)c1ccc(-c2nc(NCc3ccccc3)c3ccccc3n2)cc1 | 15.8 µM (active) | – |
| CC(C)CN1CCCC2(CCN(C(=O)c3cnccn3)CC2)C1 | – | -9.3% |
| CN(C)C(=O)c1ccc(-c2nc(NCc3cccs3)c3ccccc3n2)cc1 | 12.6 µM (active) | – |
| CC(C)NC(=O)N1CC[C@@]2(CCCN(S(=O)(=O)c3ccccc3)C2)C1 | – | -2.4% |
| COc1ccc(C(=O)N2CCC3(CCN(Cc4ccc(C#N)cc4)CC3)CC2)cc1 | 12.6 µM (active) | – |
